For part of these data: Results with a measured potency or affinity are listed apart. The source made the active and inactive calls.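 The calls were made as follows, unless noted: active = calcium signal rise above buffer-control mean plus 5 SD in both duplicates, and also a hit in the primary screen; inactive = the rest.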

The subject of assay [1] is TRPC4 beta (transient receptor potential cation channel C4), mouse. Nature of the assay: TRPC4 cation channel opening, retest – cell-based, Fluo4 calcium, HEK293 TRPC4beta/mu-opioid, duplicates, 10 µM, confirmation (AID 2426;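 active = fluorescence ratio normalized to control raised more than 50% in primary screen plus both repeat runs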;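 as to activation: percent rise of integrated ratio over buffer wells lacking compound which define 0%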). The note with it: Fluo4 calcium fluorescence, at 10 µM; active compounds read high.
Assay [2] deals with transient receptor potential cation channel C4 beta (TRPC4), mouse. Nature of the assay: TRPC4 cation channel opening, second retest – cell-based, second round, Fluo4, HEK293 TRPC4beta/mu-opioid, 1 µM, confirmation (AID 2461;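 active = primary screen active and over 50% activation in each of two duplicate runs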;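 as to activation: 0% = wells without test compound as baseline of integrated fluorescence ratio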). The note with it: Fluo4 calcium fluorescence, at 1 µM; active compounds read high.
Assay [3] concerns TRPC4 (transient receptor potential cation channel C4 beta), mouse. As to the kind of experiment: potentiation of DAMGO EC20 TRPC4 response – cell-based, second round, Fluo-4, HEK293 TRPC4beta/mu-opioid, 1 µM, confirmation (AID 2554;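 active = primary screen hit whose fluorescence ratio, in both repeats, exceeds the weak agonist control mean by 3 SD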). The note with it: DAMGO EC20, Fluo-4 calcium flux, at 1 µM; active compounds read high.
The subject of assay [4] is TRPC4 beta (transient receptor potential cation channel C4), mouse. Nature of the assay: potentiation of DAMGO EC20 TRPC4 response – cell-based, Fluo-4, HEK293 TRPC4beta/mu-opioid, confirmation (AID 2555;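 active = primary screen hit whose calcium fluorescence ratio, in both repeats, exceeds the weak agonist control mean by 3 SD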). The note with it: DAMGO EC20, Fluo-4 calcium flux, at 10 µM; active compounds read high.
In assay [5] the target is Short transient receptor potential channel 4 (Mus musculus) (UniProt Q9QUQ5). As to the kind of experiment: blockers of DAMGO-evoked TRPC4 calcium flux – cell-based, Fluo4, HEK293 TRPC4beta/mu-opioid, confirmation (AID 2636;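 active = calcium signal cut by more than 3 SD below the full-agonist control yet still positive, in both repeats and the earlier primary screen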). The note with it: at 10 µM; active compounds read high.
Assay [6] shares this target. As to the kind of experiment: blockers of DAMGO-evoked TRPC4 calcium flux – cell-based, second round, Fluo4, HEK293 TRPC4beta/mu-opioid, 1 µM, confirmation (AID 2637;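 active = calcium signal ratio cut to more than 3 SD under the fully stimulated control mean yet still positive, in both repeats and the primary screen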). The note with it: at 1 µM; active compounds read high.
Assay [7] shares this target. Nature of the assay: potentiation of DAMGO-evoked TRPC4 calcium signal – cell-based, HEK293 TRPC4/mu-opioid, Fluo-4 calcium, EC20 DAMGO, dose response (AID 434941;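 active = earlier screen potentiator hit that boosts the TRPC4 ion channel at some dose, with a dose response; inactive = no potentiation, no dose response, or not a prior hit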;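 also: calcium entry triggered by an EC20 dose of DAMGO at the co-expressed mu-opioid receptor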).
Assay [8] has the same target. Nature of the assay: block of DAMGO-driven TRPC4 calcium entry – cell-based, HEK293 TRPC4/mu-opioid, Fluo-4 calcium, dose response (AID 434942;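 active = primary screen inhibitor hit that blocks the TRPC4 channel at some tested dose, yielding a dose curve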).
Assay [9] concerns the target Short transient receptor potential channel 6 (Mus musculus) (UniProt Q61143). As to the kind of experiment: TRPC6 blockade by TRPC4 inhibitor hits – cell-based, HEK293, membrane potential dye, duplicate, selectivity assay for TRPC4 inhibitor project, confirmation (AID 434948;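 active = active in primary screen and both duplicates, each dropping signal beyond three positive-control SD with fluorescence still positive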). The note with it: HEK293 TRPC6, membrane potential dye fluorescence, at 10 µM, stimulated with maximal-effect acetylcholine; active compounds read high.

Assay [10] has the same target. Nature of the assay: TRPC6 opening by TRPC4 activator hits – cell-based, HEK293, membrane potential dye, duplicate, selectivity assay for TRPC4 activator project, confirmation (AID 434950;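 active = membrane potential signal rise above negative control mean plus 3 SD in both duplicates, also active in the earlier TRPC4 screen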;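 as to activation: 0% = buffer only wells and 100% = acetylcholine maximal-effect wells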). Conditions: HEK293 TRPC6, membrane potential fluorescence, at 10 µM; activation: active compounds read high; outcome: activation.
For assay [11] the target is unchanged. Nature of the assay: positive modulators of mouse TRPC6 channel – HEK293 cells, membrane potential dye, duplicate, selectivity assay for TRPC4 potentiator project, confirmation (AID 434952;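 active = compound raising the membrane signal above positive-control mean plus 3 SD in both repeats, and a primary screen hit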). The note with it: HEK293 TRPC6, membrane potential dye fluorescence, at 10 µM, maximal acetylcholine added after compound; active compounds read high.
Assay [12] concerns the target Short transient receptor potential channel 4 (Mus musculus) (UniProt Q9QUQ5). As to the kind of experiment: calcium flux activators in TRPC4/5HT1a cells, counter-screen for TRPC4 activator project, cell-based, second counter screen, HEK293 TRPC4/5HT1a, Fluo-4 (AID 434977).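 As to activation: plate controls were assay buffer for no effect and maximal serotonin response for full effect.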 Conditions: Fluo-4 calcium flux, at 10 µM; active compounds read high.
Assay [13] can be described thus: serotonin-gated TRPC4 signal block – cell-based, second counter screen, HEK293 TRPC4/5HT1a, Fluo-4, counter-screen for TRPC4 inhibitor project, confirmation (AID 434978;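 active = primary screen active whose calcium signal fell more than 3 SD beyond the full-serotonin control mean in both duplicate plates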;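 also: serotonin given first at submaximal then at maximal dose after compound preincubation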). The note with it: Fluo-4 calcium flux, at 10 µM, serotonin added to trigger calcium flux; active compounds read high.
The subject of assay [14] is TRPC4 (mouse), co-expressed with 5HT1a in HEK293. As to the kind of experiment: enhancement of serotonin-evoked TRPC4 response – cell-based, second counter screen, HEK293 TRPC4/5HT1a, Fluo-4, counter-screen for TRPC4 potentiator project, confirmation (AID 434979;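 active = signal rise over 3 SD above mean of control wells given weak agonist, in both repeats and first screen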). Conditions: Fluo-4 calcium flux, at 10 µM, serotonin added at its EC20 dose; active compounds read high.
A short description of assay [15]: nonspecific calcium rise without TRPC4 – cell-based, HEK293 mu-opioid receptor line, counter-screen for TRPC4 activator project, confirmation (AID 449723;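 active = hit in primary screen, with calcium signal over 5 SD above buffer well mean in both duplicates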;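 also: counter screen cells carry the mu-opioid receptor alone and lack TRPC4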). The note with it: HEK293 mu-opioid cells, Fluo-4 calcium fluorescence, at 10 µM; active compounds read high.
The nature of assay [16]: nonspecific potentiation of DAMGO calcium response – cell-based, HEK293 mu-opioid receptor line, counter-screen for TRPC4 allosteric potentiator project, confirmation (AID 449724;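 active = calcium signal rise more than 3 SD above the low-dose agonist control mean, in both duplicate plates and the primary screen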;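 also: HEK293 cells carrying mu-opioid receptor only with no TRPC4 channel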). Conditions: HEK293 mu-opioid receptor cells, Fluo-4 calcium flux, at 10 µM, compound added before EC20 DAMGO stimulus; active compounds read high.

Chain of Short transient receptor potential channel 4 (Mus musculus) (Q9QUQ5 whole entry, looked up): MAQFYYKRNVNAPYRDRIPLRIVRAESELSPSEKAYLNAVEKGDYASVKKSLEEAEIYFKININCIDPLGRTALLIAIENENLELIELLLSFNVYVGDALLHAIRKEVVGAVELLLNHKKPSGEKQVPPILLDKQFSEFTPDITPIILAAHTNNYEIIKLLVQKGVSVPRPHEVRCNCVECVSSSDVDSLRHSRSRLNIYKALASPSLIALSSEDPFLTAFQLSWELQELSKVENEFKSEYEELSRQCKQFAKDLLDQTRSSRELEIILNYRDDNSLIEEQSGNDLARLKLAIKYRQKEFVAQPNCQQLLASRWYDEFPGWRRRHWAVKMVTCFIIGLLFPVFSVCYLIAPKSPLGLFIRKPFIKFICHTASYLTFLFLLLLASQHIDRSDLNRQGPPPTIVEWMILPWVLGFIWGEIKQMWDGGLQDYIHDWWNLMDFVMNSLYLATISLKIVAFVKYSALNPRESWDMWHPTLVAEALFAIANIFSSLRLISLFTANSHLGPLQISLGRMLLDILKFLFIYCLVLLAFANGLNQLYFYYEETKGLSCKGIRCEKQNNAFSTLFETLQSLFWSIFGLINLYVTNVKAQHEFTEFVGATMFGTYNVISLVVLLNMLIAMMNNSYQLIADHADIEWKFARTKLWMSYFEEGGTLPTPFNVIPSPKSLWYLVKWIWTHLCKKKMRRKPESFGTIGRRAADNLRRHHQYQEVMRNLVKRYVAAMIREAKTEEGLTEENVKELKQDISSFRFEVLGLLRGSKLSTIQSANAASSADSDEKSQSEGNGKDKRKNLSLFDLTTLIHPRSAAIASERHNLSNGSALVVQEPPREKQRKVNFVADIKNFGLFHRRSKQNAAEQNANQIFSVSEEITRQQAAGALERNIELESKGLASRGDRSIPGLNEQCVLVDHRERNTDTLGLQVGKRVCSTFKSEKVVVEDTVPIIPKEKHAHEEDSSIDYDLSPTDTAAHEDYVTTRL
Chain of Short transient receptor potential channel 6 (Mus musculus) (Q61143 whole entry, looked up): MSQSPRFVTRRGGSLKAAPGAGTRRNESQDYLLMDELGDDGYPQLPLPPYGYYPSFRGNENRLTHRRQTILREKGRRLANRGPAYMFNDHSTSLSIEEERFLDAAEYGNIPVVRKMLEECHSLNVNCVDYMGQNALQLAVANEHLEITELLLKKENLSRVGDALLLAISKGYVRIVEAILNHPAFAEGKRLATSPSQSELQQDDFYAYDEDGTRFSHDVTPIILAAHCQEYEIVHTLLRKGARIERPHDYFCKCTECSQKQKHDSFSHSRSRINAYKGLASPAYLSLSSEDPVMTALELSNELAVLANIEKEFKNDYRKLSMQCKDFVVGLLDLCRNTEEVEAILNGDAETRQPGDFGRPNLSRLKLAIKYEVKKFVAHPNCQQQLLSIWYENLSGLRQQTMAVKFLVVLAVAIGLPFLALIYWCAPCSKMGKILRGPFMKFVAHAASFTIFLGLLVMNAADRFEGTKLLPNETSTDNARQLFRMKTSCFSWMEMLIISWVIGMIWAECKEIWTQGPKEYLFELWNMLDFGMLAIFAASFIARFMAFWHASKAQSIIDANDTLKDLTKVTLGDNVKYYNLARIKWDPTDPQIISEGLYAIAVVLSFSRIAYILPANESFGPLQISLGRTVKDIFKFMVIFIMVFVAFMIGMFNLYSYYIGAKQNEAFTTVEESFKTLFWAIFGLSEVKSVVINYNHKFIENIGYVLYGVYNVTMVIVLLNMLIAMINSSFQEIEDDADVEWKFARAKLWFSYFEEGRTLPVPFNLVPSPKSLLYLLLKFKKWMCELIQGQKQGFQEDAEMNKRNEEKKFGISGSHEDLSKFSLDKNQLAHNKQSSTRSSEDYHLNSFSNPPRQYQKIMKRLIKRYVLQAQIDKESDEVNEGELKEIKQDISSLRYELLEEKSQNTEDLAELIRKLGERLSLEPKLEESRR

As to `CCn1c(N2CCN(Cc3ccc([N+](=O)[O-])cc3)CC2)nc2ccccc21`, the activation was 100% (active) in [1], 83% (active) in [2] and 22% (active) in assay [12]. For the same compound, the result in assay [3], in assay [4], in assay [5], in assay [6], in assay [7] and in assay [8] was inactive. The call in assay [9], in assay [10], in [11], in assay [13], in assay [15] and in assay [16] was inactive. The potentiation in assay [14] was 18.3% (active).
`Cc1cc(Br)ccc1OCCn1ccnc1`: the outcome in assay [1], in assay [2], in [3], in assay [4], in assay [5] and in assay [6] was inactive. Besides, the outcome in assay [7], in [8], in assay [9], in [11], in assay [13] and in assay [14] was inactive. Further, the result in [15] and in assay [16] was inactive. Also, the activation is 37.5% (active) in [10] and 11.7% (active) in assay [12].
As for `CN(C)CCCN(C(=O)c1ccc(S(=O)(=O)N(C)Cc2ccccc2)cc1)c1nc2cc3c(cc2s1)OCO3`, the result in assay [1], in assay [2], in assay [3], in assay [4], in assay [5] and in assay [6] was inactive. Moreover, the result in assay [7], in [8], in assay [9], in assay [10], in assay [11] and in [12] was inactive. The result in assay [13], in assay [14], in assay [15] and in assay [16] was inactive.
On to `CCCCN(CC)CCNC(=O)c1cc2cc3ccc(Cl)cc3nc2o1`, for which the activation was 67% (active) in assay [1] and 18.8% (active) in assay [12]. The result in assay [2], in assay [5], in [6], in assay [7], in [8] and in assay [9] was inactive. The compound was classed as inactive in [10], in assay [11], in assay [13], in assay [15] and in assay [16]. Further, the potentiation is 20% (active) in assay [3], 47% (active) in [4] and 40.5% (active) in assay [14].
Regarding `Cc1cc(C)c(C)c(OCCCN(C)C)c1`, the activation in [1] was 152% (active); in [2], 95% (active); in assay [10], 67.5% (active); in [12], 47.6% (active). In addition, the result in assay [3], in assay [4], in assay [5], in assay [6], in assay [7] and in assay [8] was inactive. Besides, the call in assay [9], in [11], in [13], in assay [15] and in assay [16] was inactive. Further, in assay [14], the potentiation is 15.7% (active).
For `CCn1cc(CN2CCC(n3nccc3NC(=O)CCOc3ccccc3)CC2)cn1`, in [1], the activation is 78% (active). Also, the outcome in assay [2], in assay [3], in assay [4], in assay [5], in [6] and in assay [7] was inactive. Further, the outcome in [8], in [9], in assay [10], in [11], in [12] and in assay [13] was inactive. Moreover, the result in assay [14], in [15] and in assay [16] was inactive.
Take `CCn1c(=O)cc(OCC(=O)NCCCN2CC(C)CC(C)C2)c2ccccc21` (stereo not given): the activation in assay [1] was 80% (active); in assay [2] it was 73% (active); in assay [12], 17.3% (active). Also, the result in assay [3], in [4], in assay [5], in assay [6], in assay [7] and in [8] was inactive. The outcome in assay [9], in assay [10], in assay [11], in assay [13], in [14] and in assay [15] was inactive. Further, the outcome in assay [16] was inactive.
As for `Cc1ccc(C)c(-n2cc(CNCCc3cnccn3)c(-c3ccccc3)n2)c1`, the activation in assay [1] was 152% (active); in [2] it was 54% (active); in [10] it was 40% (active). The outcome in [3], in assay [4], in [5], in assay [6], in assay [7] and in assay [8] was inactive. The call in [9], in assay [11], in [12], in assay [13], in assay [14] and in assay [15] was inactive. Further, the outcome in assay [16] was inactive.
For the compound `CCCN(CCC)CCCNC(=O)C1CCN(S(=O)(=O)c2cccc3nsnc23)CC1`, the activation is 145% (active) in [1], 95% (active) in [2] and 54.7% (active) in assay [12]. The outcome in assay [3], in assay [4], in assay [5], in assay [6], in assay [7] and in [8] was inactive. In addition, the compound was called inactive in assay [9], in [10], in assay [11], in assay [13], in [14] and in assay [15]. Besides, the result in [16] was inactive.
`CCOC(=O)C1(CCCc2ccccc2)CCN(Cc2cn(CC)nc2C)CC1`: the activation is 153% (active) in assay [1], 76% (active) in assay [2] and 84% (active) in assay [10]. Besides, the result in [3], in [4], in [5], in assay [6], in assay [7] and in assay [8] was inactive. Moreover, the compound was called inactive in assay [9], in assay [11], in [12], in assay [13], in assay [14] and in [15]. The outcome in assay [16] was inactive.
With `CCOC(=O)C1(CC2CCCCO2)CCN(Cc2c(C)cc(C)cc2-n2cccn2)CC1` (stereo not given), the activation in [1] is 75% (active); in assay [2], 103% (active); in [10], 62.5% (active). The outcome in assay [3], in assay [4], in [5], in [6], in assay [7] and in [8] was inactive. Moreover, the result in assay [9], in assay [11], in assay [12], in assay [13], in assay [14] and in [15] was inactive. In addition, the result in assay [16] was inactive.
For `COc1ccc(C(CCNCc2ccc(N(C)C)cc2)c2ccccc2OC)cc1` (stereo not given), the activation in [1] was 133% (active); in assay [12], 8.8% (active). In addition, the outcome in [2], in [3], in assay [4], in [5], in assay [6] and in assay [7] was inactive. The outcome in assay [8], in assay [9], in assay [10], in assay [11], in [13] and in assay [14] was inactive. For the same compound, the result in assay [15] and in [16] was inactive.
`CC(=O)N1CCc2cc(Br)cc(S(=O)(=O)NCCCN(C)Cc3ccccc3)c21`: the figures for the activation in [1], in assay [2] and in assay [12] were 87% (active), 72% (active) and 27.8% (active), respectively. The result in assay [3], in assay [4], in assay [5], in [6], in [7] and in assay [8] was inactive. The outcome in [9], in assay [10], in [11], in assay [13], in assay [14] and in assay [15] was inactive. In assay [16], the result was inactive.
With `Cc1cc(OCCCn2ccnc2)ccc1[N+](=O)[O-]`, the activation in assay [1] was 134% (active). Moreover, the outcome in [2], in assay [3], in assay [4], in [5], in assay [6] and in assay [7] was inactive. The outcome in assay [8], in assay [9], in assay [10], in [11], in [12] and in [13] was inactive. The result in assay [15] and in [16] was inactive. Further, in assay [14], the potentiation is 18.2% (active).
Consider `CN(C)C(CNC(=S)Nc1cccc(Cl)c1)c1cccnc1` (stereo not given), for which the values for the activation in assay [1] and in assay [2] were 77% (active) and 110% (active), respectively. The result in assay [3], in assay [4], in assay [5], in assay [6], in [7] and in [8] was inactive. In addition, the compound was called inactive in assay [9], in assay [10], in assay [11], in assay [12], in assay [13] and in assay [14]. Besides, the outcome in assay [15] and in [16] was inactive.

For the origin of these results see PubChem BioAssay.
